Shown are actives, neighbours in structure and some others; about 1.6% of the full set was active somewhere.
PKA-R1A act: activators of PKA-R1A holoenzyme, primary screen, biochemical, fluorescence polarization, Cy5-IP20, bovine R1A, mouse PKAc; cAMP-dependent protein kinase type I-alpha regulatory subunit (Bos taurus) + …; PKA-R1A dissociation; scaled: DMSO 0%, 113 µM cGMP 100%; activation, % at 11.4 µM; 0.083% of 340,000 active; AID 504707, 2011;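 active means percent activation above the mean of all tested compounds plus 3 SD, cut at about 19% in these data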;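 further: higher means more PKAc released from R1A so a rise in polarization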
ATG4B inh: ATG4B protease inhibitors, primary screen, biochemical, fluorescence, uHTS; Cysteine protease ATG4B (Homo sapiens), Q9Y4P1; ATG4B cleavage of LC3-PLA2, NBD-HPC fluorescence, 1 h; inhibition, % at 8.33 µM; 0.51% of 340,000 active; AID 504462, 2011; in the data active means inhibition above about 40%
Target sequence (Q9Y4P1 whole entry, looked up): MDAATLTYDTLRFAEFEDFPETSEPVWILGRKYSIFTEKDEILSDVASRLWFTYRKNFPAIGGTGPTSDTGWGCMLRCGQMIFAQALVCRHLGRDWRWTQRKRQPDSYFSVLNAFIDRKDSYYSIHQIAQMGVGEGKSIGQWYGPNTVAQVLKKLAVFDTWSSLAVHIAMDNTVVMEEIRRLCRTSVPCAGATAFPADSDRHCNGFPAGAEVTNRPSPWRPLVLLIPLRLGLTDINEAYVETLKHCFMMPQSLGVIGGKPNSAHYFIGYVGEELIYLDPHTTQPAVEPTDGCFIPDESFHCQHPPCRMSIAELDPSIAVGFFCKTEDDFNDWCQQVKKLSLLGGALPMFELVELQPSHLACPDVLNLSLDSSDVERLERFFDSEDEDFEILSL
PKA-R2B act: activators of PKA-R2B holoenzyme, primary screen, biochemical, fluorescence polarization, Cy5-IP20, human; activation, % at 11.4 µM; PKA-R2B holoenzyme dissociation; R2B truncated from residue 108, S112A mutant; 0% DMSO only, 100% 113 µM cGMP; cAMP-dependent protein kinase catalytic subunit beta (Homo sapiens) + cAMP-dependent …; 0.079% of 340,000 active;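 active means activation above a cutoff set at the mean over all compounds plus 3 SD, cut at about 18% in these data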;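 further: higher means more holoenzyme dissociation and a rise in polarization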
NRP1-CendR mod: modulators of CendR peptide binding to NRP-1, primary screen, biochemical, fluorescence polarization, uHTS. 0.85% of 360,000 active. inhibition, % at 25 µM. FAM-RPARPAR peptide binding to NRP-1. Neuropilin-1 (Homo sapiens), O14786;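 active means inhibition or corrected inhibition above about 18%, plus a signal ratio from 0.5 to 1.5, limit read from the data, passing the limit was not always enough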
VLA-4 inh: inhibition in human VLA-4 binding assay, primary screen, VLA-4 allosteric modulator project, MLPCN library, flow cytometry, VLA-4 expressing cells; 0.2% of 330,000 active; inhibition, % (about 7 µM as worked out from the volumes in the protocol); ligand binding flow cytometry; Integrin alpha-4 (Homo sapiens), P13612; AID 2557, 2010; in the data active means inhibition above about 50%
* marks the source's active call; other numbers are inactive results; / = no result given; ! = repeats disagree.

SMILES	PKA-R1A act	ATG4B inh	PKA-R2B act	NRP1-CendR mod	VLA-4 inh
O=C(Nc1ccccc1C(=O)O)c1cccc(NC(=O)c2ccccc2Br)c1	-6	0	9	-1	10
O=C(O)C1=C[C@@H](c2ccc(C(F)(F)F)cc2)C[C@@H](OCCCCO)O1	-6	-3	-7	28*	/
CSCc1c(C(=O)OCC(=O)c2ccc[nH]2)oc2ccccc12	-16	46*	-14	-4	/
COC(=O)C1=CN(c2ccc(C(C)(C)C)cc2)C(N)=C(C#N)C1c1cccc([N+](=O)[O-])c1 (stereo not drawn)	/	/	/	2	/
CCOc1ccc(C(=O)NC2CCN(C(=S)NCc3ccco3)CC2)cc1	0	5	2	26*	8
COc1cccc(NC(=O)CSC2=NN3CCCC(=O)N=C3S2)c1	0	2	-6	30*	15
NC(=O)OCC(COC(N)=O)c1ccccc1	11	0	6	-11	32
CC(=O)Nc1ccc(NC(=O)C2CC(=O)N=C(N)S2)cc1 (stereo not drawn)	6	0	-7	32*	6
O=C1C(=O)c2ccc(-c3ccccc3)cc2-c2ccccc21	-10	-25	-11	4	15
O=C1CCC(C(=O)N2CCCCO2)CN1Cc1ccc(Cl)cc1 (stereo not drawn)	-14	-1	11	4	0
Cc1c(C(=O)/C=C/N(C)C)nnn1-c1ccc(Cl)c(Cl)c1	4	9	6	0	3
Cc1ccc(-c2nnc(SCC(=O)NCCN3C(=O)CSC3=O)n2C)cc1	-8	-11	-7	4	4
COC(=O)[C@@H]1C[C@@]2(O)[C@@H](O)[C@@H](O)[C@@H](O)C[C@H]2N1Cc1ccc(C(F)(F)F)cc1	-5	-2	-1	2	1
O=C(O)[C@H]1CC=C[C@H]2CCN(Cc3ccc(Cl)c(Cl)c3)C(=O)[C@@H]12	-6	-5	3	-10	/
O=c1ccn([C@@H]2O[C@H](CNCc3cccn3-c3ccncc3)[C@@H](O)[C@H]2O)c(=O)[nH]1	/	/	/	-7	/
O=C1Nc2ccccc2-n2nnnc2C1N1CCN(C(=O)c2ccco2)CC1 (stereo not drawn)	/	/	/	5	/
CCOCCCNC(=O)/C(C#N)=C/c1ccc([N+](=O)[O-])o1	11	-6	8	-51	-52
CCC(C)NC(=O)c1cnn2c1NC(c1cccs1)CC2C(F)(F)F (stereo not drawn)	-16	-9	-14	22*	-11
C/C(N)=N\S(=O)(=O)c1ccc(Cl)cc1	7	0	12	2	-5
CCCCN1CC[C@H]2C=CC[C@@H](C(=O)Nc3ccc(Cl)cc3Cl)[C@H]2C1=O	3	3	0	34*	-23
O=C(COCc1cc(-c2ccc3c(c2)OCO3)on1)N1CCN(c2cccc(C(F)(F)F)c2)CC1	-5	-9	-14	19*	7
CCc1ccc(NC(=O)N(CCCN2CCOCC2)C(C)c2cc3cccc(OC)c3o2)cc1 (stereo not drawn)	-6	-6	-4	37*	1
COc1ccc(OCc2nc(N)nc(Nc3cccc(C)c3C)n2)cc1	2	0	-9	26*	4
CCCCCCCc1n[nH]c(=S)n1Cc1ccccc1	-12	1	1	9	0
CCOC(=O)c1ccc(NC(=O)Nc2ccc(F)cc2)cc1	-7	-13	-9	11	-5
SMILES	PKA-R1A act	ATG4B inh	PKA-R2B act	NRP1-CendR mod	VLA-4 inh
Oc1ccc2sc(-c3ccccc3O)c(-c3ccc(OCCN4CCCCC4)cc3)c2c1	/	/	/	7	/
CCn1c(SCC(=O)c2ccccc2)nnc1-c1cccs1	-6	11	0	32*	-5
COc1cccc(-c2c(C(=O)N/N=C/c3ccc(C)o3)nnn2-c2nonc2N)c1	-7	-12	4	-9	0
Cc1ccc2cc(C#N)c(SCC(=O)N3CCCc4ccccc43)nc2c1	10	-6	5	-6	-3
CCN1CCSc2ccc(C(=O)NCc3ccccc3Br)cc21	2	38	1	-3	12
Cc1csc(=O)n1CC(=O)OCC(=O)Nc1ccc(C(N)=O)cc1	8	5	2	-14	-13
CC(=O)c1sc(N2CCOCC2)nc1-c1ccccc1	-1	3	-2	30*	20
CN1CCN(C(=O)C[C@@H]2C=C[C@H](NS(=O)(=O)c3cccc(F)c3)[C@@H](CO)O2)CC1	/	/	/	17	/
O=C(NCc1cccc(F)c1)Nc1nnc([C@@H]2C[C@H](O)[C@@H](CO)O2)s1	/	/	/	-6	/
O=C(c1cccc(NS(=O)(=O)c2cccc(F)c2)c1)N1CCCC1	-6	-8	8	27*	/
COc1ccc(N2C(=O)C3C4C=CC(C5CC45)C3C2=O)c([N+](=O)[O-])c1 (stereo not drawn)	0	4	4	33*	3
O=C(Cc1ccc(F)cc1)N1CCC(CC2CC(c3ccc(Cl)cc3)=NO2)(C(=O)NCC2CCCCC2)CC1 (stereo not drawn)	-8	-8	-2	25*	-11
O=S(=O)(c1cccc2nsnc12)N1CCN(Cc2ccccc2)CC1	-4	-1	0	19*	1
C=C(C(=O)Oc1ccccc1C(C)(C)C)c1ccccc1	/	/	/	/	55*
C/C(Cl)=C/CSc1nn2c(=O)c3ccccc3nc2s1	-7	15	-12	26*	0
O=C1N=C(N2C=CC(=C3C=CNC=C3)C=C2)/C(=C/N=NC(=O)c2ccccc2O)S1	-2	-3	-6	41*	-2
Cc1cc2c(=O)[nH]cnc2s1	-16	-1	6	43*	2
CCOC(=O)C1=C(CC)Nc2ccccc2N=C1NC(=O)Nc1ccc(Cl)c(Cl)c1	-13	62*	-17	-2	-9
Fc1cccc(Cc2c(-c3ccc(Cl)cc3)nc3c(Cl)cc(C(F)(F)F)cn23)c1	/	/	/	8	/
O=C(CN1C(=O)CSC1=O)NCc1ccccc1	-7	-14	3	27*	3
CC(=O)C[C@@H]1SC[C@H](c2ccccc2)N1S(=O)(=O)c1ccc(C)cc1	/	/	/	-11	/
Cc1ccc(F)c(S(=O)(=O)NC(=O)C2(C)CCN2C(=O)CCC2CCCC2)c1 (stereo not drawn)	/	/	/	12	/
O=C(O)Cn1ncn(-c2ccc(OC(F)(F)F)cc2)c1=O	-2	-6	-2	26*	17
CC1CCC(CN2C(Nc3ccccc3)=NC[C@@H]2C)CC1 (stereo partly drawn)	0	2	-18	-2	0
